High-throughput results as filed in PubChem.
These entries were drawn from the full list.
TDP1 cell noCPT: qHTS for Inhibitors of human tyrosyl-DNA phosphodiesterase 1 (TDP1): qHTS in cells in absence of CPT; DT40 Tdp1-/- hTDP1 cells, no CPT, ATP luminescence, 48 h; Potency, µM (doses to about 46.2 µM), most hits filed as inhibitors; 420,000 compounds, 15% hits; AID 686978, 2013; note: nearly all actives have a fitted effect of over 55% in size
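DT40 Tdp1-/-;hTDP1 cells, no CPT (DMSO vehicle only), 400 cells/well; compounds pin-transferred; ≥48 hr, 37 °C; CellTiter-Glo 30 min RT dark, luminescence read.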
DRD3 antagonist: qHTS of D3 Dopamine Receptor Antagonist: qHTS; D(3) dopamine receptor (Homo sapiens), P35462; D3R cells, DiscoveRx beta-arrestin luminescence, antagonist mode; active compounds read low; max response, negative = inhibition, %; 360,000 compounds, 2.5% hits; AID 652054, 2013; in the data active = max response below about -50%; inconclusive = no clear call, values can overlap the other calls
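Cells expressing the human receptor were seeded at 1500 cells/well, incubated overnight at 37 degrees C in 5% CO2, then exposed to library compounds with dopamine controls for 90 minutes at 37 degrees C before luminescent detection.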
DT40 TDP1 CPT: qHTS for Inhibitors of human tyrosyl-DNA phosphodiesterase 1 (TDP1): qHTS in cells in presence of CPT; chicken DT40 Tdp1-/-;hTDP1 cells + 20 nM CPT, ATP luminescence, 48 h; Potency, µM (series often up to 46.2 µM), most hits filed as inhibitors; 420,000 compounds, 12% hits; note: nearly all actives have a fitted effect of over 55% in size
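Cell growth measured by CellTiter-Glo luminescence after a minimum 48 h, 37 C compound exposure with 20 nM CPT in Tdp1-knockout DT40 cells stably expressing hTDP1, seeded 400/well; qHTS titration format.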
D3 ag: qHTS of D3 Dopamine Receptor Agonist: qHTS; D3R DiscoveRx beta-arrestin cells, luminescence, 90 min; max activation, %; AID 652048, 2013; 410,000 compounds, 0.58% hits; in the data active = max activation above about 30%
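Agonist mode: compounds and dopamine controls were applied to plated cells for 90 min at 37 degrees C after an overnight attachment at 1500 cells/well. Luminescent read-out followed 30 - 60 minutes at room temperature with DiscoveRx detection reagent.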
ClpP mod: qHTS Assay for Activators of ClpP; ATP-dependent Clp protease proteolytic subunit (Bacillus subtilis (strain 168)), P80244; purified B. subtilis ClpP, FRET peptide cleavage, 20 min; Potency, µM (top dose mostly 57.5 µM); 340,000 compounds, 1.9% hits; active = well fitted falling curve with a large enough effect; inconclusive = small, poorly fitted or top-dose-only effect; inactive = no such curve, though single readings can be large or run the other way; note: the source files actives as falling curves though it sought activators and does not explain the sign; nearly all actives have a fitted effect of over 65% in size
Target sequence (P80244 whole entry, looked up): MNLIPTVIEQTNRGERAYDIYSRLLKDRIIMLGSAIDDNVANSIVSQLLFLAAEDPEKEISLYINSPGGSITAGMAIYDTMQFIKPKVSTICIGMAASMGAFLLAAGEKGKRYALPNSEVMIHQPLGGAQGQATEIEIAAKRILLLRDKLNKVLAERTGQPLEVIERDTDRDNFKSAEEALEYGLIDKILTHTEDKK
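FRET quenching reversal measured ClpP activation: 10 microg/mL B. subtilis ClpP at pH 8 with the FRET-FV decapeptide, read at 430 nm after 320 nm excitation. The 20-min minus 0-min signal was scaled between DMSO/no-enzyme wells and ADEP (5.8 microM final).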
IL-1B inflam inh: qHTS for Inhibitors of Inflammasome Signaling: IL-1-beta AlphaLISA Primary Screen; THP-1 LPS/ATP IL-1B secretion, AlphaLISA, 16 h; active compounds read low; activity change, % at 57.5 µM; 360,000 compounds, 4.7% hits; in the data active = activity change below about -50%; inconclusive = mostly about -30% to -49%
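Secreted IL-1B measured by AlphaLISA bead assay after 16 h compound exposure of THP-1 cells; compounds (final up to 57.5 uM) added 1 h before LPS (250 ng/mL) and ATP (1.25 mM) stimulation; lower signal means less secretion.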
Numbers stand for hits; [ ] = dose if it differs, or a comment. Unless noted, calls come from the whole dose curve; as a rule, active = well fitted inhibition curve with a large enough effect; inconclusive = small, poorly fitted or top-dose-only effect; inactive = flat fitted curve, though single readings scatter.

For COc1ccc(-n2c(=O)c3c(c4cc(OC)ccc4n3C)n(CC(=O)NCC3CCCO3)c2=O)cc1 (stereo not given) the results were TDP1 cell noCPT inconclusive, DT40 TDP1 CPT inactive, D3 ag inactive and ClpP mod inactive.
Cc1ccc(C)c(N2CCN(C(=O)CCc3nnc4n(C)c(=O)c5ccccc5n34)CC2)c1 was read as TDP1 cell noCPT inconclusive, DT40 TDP1 CPT inconclusive, D3 ag inactive and ClpP mod inactive.
Screening O=C(NNC(=S)Nc1ccc(Cl)cc1)c1ccccc1OC(F)F returned TDP1 cell noCPT 23.1µM, DRD3 antagonist inactive, DT40 TDP1 CPT inconclusive, D3 ag inactive, ClpP mod inactive and IL-1B inflam inh inactive.
Screening CN1CCN(NC(=O)c2c(-c3ccccc3)sc3ccccc23)CC1 returned TDP1 cell noCPT inactive, DRD3 antagonist inactive, DT40 TDP1 CPT inactive, D3 ag inactive, ClpP mod inactive and IL-1B inflam inh inactive.
For Cc1cc(NC(=O)N2CCC(CN3CCOCC3)CC2)ccc1Br the results were TDP1 cell noCPT inactive, DT40 TDP1 CPT inconclusive, D3 ag inactive and ClpP mod inactive.
Screening CCOC(=O)c1sc(NC(=O)c2ccc(S(=O)(=O)N3CCCCC3)cc2)nc1-c1ccccc1 returned TDP1 cell noCPT inconclusive, DRD3 antagonist inactive, DT40 TDP1 CPT inactive, D3 ag inactive, ClpP mod inconclusive and IL-1B inflam inh inactive.
For COc1cc(NC(=O)CSc2nc(C3CC3)nc3ccccc23)cc(OC)c1 the results were TDP1 cell noCPT inconclusive, DRD3 antagonist inactive, DT40 TDP1 CPT inactive, D3 ag inactive and IL-1B inflam inh inactive.
Cc1c(CN2CCOc3ccc(C(C)(O)COc4ccccc4)cc3C2)cnn1C (stereo not given) was read as TDP1 cell noCPT inactive and DT40 TDP1 CPT inactive[9.04 µM].
Screening COc1cc2oc(=O)ccc2cc1[C@H](O)[C@@H](O)C(C)(C)O returned TDP1 cell noCPT inactive, DRD3 antagonist inactive, DT40 TDP1 CPT inactive, D3 ag inactive, ClpP mod inactive and IL-1B inflam inh inactive.
COc1ccc2oc(C(=O)OCC(=O)NCc3ccco3)c(C)c2c1 was read as TDP1 cell noCPT inactive, DRD3 antagonist inactive, DT40 TDP1 CPT inactive, D3 ag inactive and IL-1B inflam inh inactive.
Cc1cc(CNC(=O)c2cc(COc3ccc(F)c(F)c3)on2)nn1C was read as TDP1 cell noCPT inconclusive, DRD3 antagonist inactive, DT40 TDP1 CPT 14.6µM, D3 ag inactive, ClpP mod inactive and IL-1B inflam inh inactive.
CCC(CC)C(=O)c1c[nH]c(C(=O)N2CCN(c3ccc(OC)cc3)CC2)c1 was read as TDP1 cell noCPT inactive, DRD3 antagonist inactive, DT40 TDP1 CPT inactive, D3 ag inactive, ClpP mod inactive and IL-1B inflam inh inactive.
For O=C(Cn1c2[n+](c3ccc(C(F)(F)F)cc31)CCCCC2)c1ccc2c(c1)OCCO2 the results were TDP1 cell noCPT 21µM, DRD3 antagonist inconclusive, DT40 TDP1 CPT inconclusive, D3 ag inactive, ClpP mod inactive and IL-1B inflam inh inactive.
CC(=O)c1ccc(NC(=O)c2c(C)nn(-c3ccccc3)c2Cl)cc1 was read as TDP1 cell noCPT inactive, DRD3 antagonist inactive, DT40 TDP1 CPT inactive, D3 ag inactive and IL-1B inflam inh inactive.
For COC(=O)[C@@]12C[C@@H](CC(=O)N3CCN(C(=O)C4CC4)CC3)C(=O)N(Cc3ccc4c(c3)OCO4)C1=CCC(C)(C)C2 the results were TDP1 cell noCPT 16µM, DRD3 antagonist inactive, DT40 TDP1 CPT inconclusive, D3 ag inactive, ClpP mod inactive and IL-1B inflam inh inactive.
